Data from PubChem BioAssay AID1531 (NMMLSC, 2009).
The campaign covered roughly 290,000 compounds. About 3,300 (1.1%) were called active. The sample holds actives, similar compounds and a random draw of the others, so the mix is not that of the screen. A number with no mark means an inactive call. Cut-off read from the data, not from the text of the source: active = binding response below about 67% or above about 130%; inconclusive = no clear call, values can overlap the other calls; inactive = in between.

The molecules below were run against Mitogen-activated protein kinase kinase kinase 2 (Homo sapiens) (UniProt Q9Y2U5) (assay: modulators of MEK5 binding to wildtype MEKK2, primary screen, biochemical, multiplex bead flow cytometry, Alexa488-MEK5 (AID 1531)). Conditions: Alexa488-MEK5 binding to MEKK2 WT, at 10 µM, actives lie on both sides.

Row | SMILES | binding response (% of control)
1 | CC(=O)c1cccc(NC(=O)CN2C(=O)c3cccnc3Oc3ccc(Cl)cc32)c1 | 68% [inhibitor] (active)
2 | O=C(NCc1ccccc1)c1onc(CSc2ccncc2)c1C(=O)NCc1ccccc1 | 104%
3 | CCOC(=O)Nc1ccc2c(c1)N(C(=O)CCCl)c1ccccc1[S@]2=O | 107%
4 | COc1ccc(-c2noc(C(C)NS(=O)(=O)c3ccc(NC(C)=O)cc3)n2)cc1 (stereo not given) | 95%
5 | O=C(CN1CCN(c2ccccn2)CC1)N1CCc2ccccc21 | 3% (active)
6 | C#CCOCCOCCOCCNc1nc(N2CCN(C(=O)[C@H](C(C)C)n3cc(CCO)nn3)CC2)nc(N2CCN(C(=O)[C@H](C(C)C)n3cc(CCO)nn3)CC2)n1 | 97%
7 | CCN1CCN(c2ccc(S(=O)(=O)N3CCCCC3)cc2NC(=O)Cc2c(Cl)cccc2Cl)CC1 | 150% (active)
8 | CCOC(=O)c1cc2occc2n1CC(=O)NC1CCC(C)CC1 (stereo not given) | 99%
9 | CN(C)CCCNC(=S)N1CCN(c2nc(-c3ccccc3)cs2)CC1 | 149% (active)
10 | O=C(CSc1nc(Nc2ccccc2)nc(N2CCOCC2)n1)Nc1cc(Cl)ccc1O | 99%
11 | CC1(C)c2[nH]c3ccccc3c2C[C@H]2C(=O)N(N)CC(=O)N21 | 110%
12 | CN1CCC(CN)(N2CCN(c3ccccc3)CC2)CC1 | 146% (active)
13 | CCCCOC(=O)Cn1c(=N)n(CCN(CC)CC)c2ccccc21 | 106%
14 | O=C(NC1CCN(Cc2ccccc2)CC1)c1ccccc1F | 101%
15 | O=C(/C=C/c1ccc(OCc2c(F)cccc2Cl)cc1)N1CCOCC1 | 74%
16 | O=C(NCc1ccco1)/C(=C\c1cccc([N+](=O)[O-])c1)NC(=O)c1ccco1 | 101%
17 | CN(CC(=O)O)S(=O)(=O)c1ccc2oc3ccccc3c2c1 | 110%
18 | Cc1ccccc1N(C(=O)CNC(=O)c1cccs1)C(C(=O)NC1CCCC1)c1ccncc1 (stereo not given) | 98%
19 | CC1CCCN(c2ccc(C(=O)NCCc3ccccc3)cn2)C1 (stereo not given) | 97%
20 | CC1(C)C=Cc2c(ccc3c2OC[C@@H](c2ccc(O)cc2O)C3)O1 | 107%

Row | SMILES | binding response (% of control)
21 | Cn1ccnc1-c1nnn(-c2ccc(F)cc2)n1 | 97%
22 | O=C1C(Cc2ccc(O)cc2)NC(=S)N1Cc1ccccc1 (stereo not given) | 97%
23 | O=C(Nc1c2c(nn1-c1cccc(Cl)c1)CS(=O)(=O)C2)c1cccs1 | 81%
24 | C=CCC1(C(=O)N(C)Cc2ccccc2)CCN(C(=O)OC(C)(C)C)CC1 | 94%
25 | COc1ccccc1NC(=O)c1ccc(N2CC3CC(C2)c2cccc(=O)n2C3)c(NC(=O)c2cccnc2)c1 (stereo not given) | 105%
26 | O=C(CN1C(=O)c2cccnc2Oc2ccc(Cl)cc21)NCCc1ccccc1 | 101%
27 | Cc1cc2cc(CNC(=O)c3ccc(S(=O)(=O)N4CCOCC4)cc3)ccc2[nH]1 | 97%
28 | COc1cccc(C2CC(c3ccccc3)=NN2S(=O)(=O)c2ccccc2)c1OC (stereo not given) | 20% [inhibitor] (active)
29 | Cc1noc(C)c1S(=O)(=O)N(C)Cc1ccccc1 | 5% [inhibitor] (active)
30 | O=C(CNC(=O)c1ccc(Br)o1)Nc1ccccc1 | 99%
31 | Cc1nc(N=C(N)N)nc2c(C)cccc12 | 145% (active)
32 | CCOC(=O)/C(C#N)=C/c1ccc(OCC(=O)Nc2ccccc2)c(OC)c1 | 37% [inhibitor] (active)
33 | CCC1=Nc2cc(C(=O)NCCCN3CCOCC3)ccc2Sc2ccc(Br)cc21 | 108%
34 | COC(=O)c1ccc2c(C(C)(C)O)c(C(C)(C)O)[nH]c2c1 | 88%
35 | Cc1ccc(S(=O)(=O)N(C)CC(=O)NCCc2c[nH]c3ccccc23)cc1 | 107%
36 | Cc1cc(C)cc(C(=O)NC(CC(N)=O)c2ccc(N3CCC(N4CCCCC4)CC3)c([N+](=O)[O-])c2)c1 (stereo not given) | 105%
37 | COc1cccc(NC(=O)NCc2ccc(F)cc2)c1 | 98%
38 | Cc1ccc(CN(N=Nc2nonc2N)c2nonc2N)c(C)c1 | 92%
39 | Cc1ccc(CN(C)CC(=O)Nc2cccc([N+](=O)[O-])c2)o1 | 83%
40 | C#CCOCCOCCOCCNc1nc(N2CCN(C(=O)[C@H](CCC(=O)O)n3cc(C(N)CO)nn3)CC2)nc(N2CCN(C(=O)[C@H](CCCCN)n3cc(C(N)[C@H](C)CC)nn3)CC2)n1 (stereo not given in full) | 97%

Row | SMILES | binding response (% of control)
41 | CCCCn1c(SCC(=O)NCCc2ccc(OC)c(OC)c2)nc2c1c(=O)n(C)c(=O)n2C | -4% [inhibitor] (active)
42 | COc1ccc(Cl)cc1NC(=O)NCC1CCN(Cc2ccccc2F)CC1 | 118%
43 | CC(=O)N1c2ccc(S(=O)(=O)N3CCC(C(=O)NCc4ccc(F)cc4)CC3)cc2CC1C (stereo not given) | 99%
44 | CCOc1ccc(N=C2SC(C(=O)O)CC(=O)N2C)cc1 (stereo not given) | 92%
45 | O=C(NCc1ccncc1)NC12CC3CC(CC(C3)C1)C2 | 87%
46 | COc1cccc(CNC(=O)C2CC(=O)N(C3CCCCCCC3)C2)c1 (stereo not given) | 94%
47 | O=C(COc1ccc2ccc(=O)oc2c1)NCC(O)c1ccccc1 (stereo not given) | 104%
48 | CC(C)c1ccc2oc(=O)cc(CN3CCN(Cc4ccccc4)CC3)c2c1 | 115%
49 | CC1(C)CC[C@]2(C(=O)O)CC[C@]3(C)C(=CCC4[C@@]5(C)CC[C@H](O)C(C)(C)C5[C@H](O)C[C@]43C)[C@@H]2C1 (stereo not given in full) | 100%
50 | CCOc1ccc(NC(=O)NNC(=O)c2ccc(Cl)cc2Cl)cc1 | 96%
51 | Cc1nc(/N=C(\N)NC(=O)NC2CCCCC2)nc2ccccc12 | 108%
52 | CC(C)(C)C(=O)c1cnc(Nc2ccccc2)s1 | 100%
53 | CCOC(=O)c1c(NC(=O)c2ccc(S(=O)(=O)N(C)CC3CCCO3)cc2)sc2c1CC(C)(C)NC2(C)C (stereo not given) | 134% (active)
54 | CCOc1nnc(C)c2c(C)n(-c3cccc(Cl)c3)nc12 | 72% [inhibitor] (active)
55 | CCOC(=O)C1CCN(C(=O)COc2cccc3ccccc23)CC1 | 97%
56 | Cc1cccc(NC(=O)c2cccc(C(F)(F)F)c2)c1 | 91%
57 | CC(C)C(C)NC(=O)COc1ncnc2ccccc12 (stereo not given) | 105%
58 | COc1ccc(CCNC(=O)c2cc3sccc3n2C)cc1OC | 104%
59 | S=C(NCCCc1ccccc1)Nc1ccc(Br)cc1 | 100%
60 | O=C(NCC1CCCCC1)c1cc(S(=O)(=O)N2CCCCC2)ccc1N1CCOCC1 | 4% [inhibitor] (active)
